Data: PubChem BioAssay

target: NADPH oxidase 5 (Homo sapiens) (UniProt Q96PH1); assay: compounds shifting NOX5 Amplex Red fluorescence – cell-based, HEK293-NOX5, NOX inhibitor project, primary screen (AID 1161); details: HEK293-NOX5, ionomycin, 45 min, higher = more signal
Sequence (Q96PH1 whole entry, looked up): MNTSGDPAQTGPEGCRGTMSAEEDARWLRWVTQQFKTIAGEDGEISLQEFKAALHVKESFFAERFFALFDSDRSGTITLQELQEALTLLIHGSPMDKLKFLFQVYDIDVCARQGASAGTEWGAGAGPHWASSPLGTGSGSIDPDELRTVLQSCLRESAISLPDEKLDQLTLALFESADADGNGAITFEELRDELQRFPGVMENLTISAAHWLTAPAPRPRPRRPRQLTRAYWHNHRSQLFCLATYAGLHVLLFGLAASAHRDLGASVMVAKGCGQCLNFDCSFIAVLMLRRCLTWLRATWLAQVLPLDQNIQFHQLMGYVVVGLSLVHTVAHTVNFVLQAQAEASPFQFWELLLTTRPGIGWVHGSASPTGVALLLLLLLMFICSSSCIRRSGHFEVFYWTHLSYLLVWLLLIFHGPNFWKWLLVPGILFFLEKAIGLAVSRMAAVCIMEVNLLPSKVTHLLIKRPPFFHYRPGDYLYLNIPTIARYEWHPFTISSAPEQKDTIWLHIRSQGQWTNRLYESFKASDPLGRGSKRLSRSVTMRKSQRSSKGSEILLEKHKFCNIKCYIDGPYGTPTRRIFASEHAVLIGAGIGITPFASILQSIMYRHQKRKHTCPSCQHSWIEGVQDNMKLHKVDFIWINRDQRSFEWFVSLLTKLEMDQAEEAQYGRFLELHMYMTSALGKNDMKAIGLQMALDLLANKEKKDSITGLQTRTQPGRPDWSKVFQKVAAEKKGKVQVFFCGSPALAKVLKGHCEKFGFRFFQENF

First: CCCC=C(CCC)[C@@H](NC(=O)c1cccs1)c1ccc(C(F)(F)F)cc1
Second: COC(=O)[C@@]1(Cc2ccc(F)cc2)[C@H]2c3cc(C(=O)N4CCCC4)n(CCCNc4ncc(C(F)(F)F)cc4Cl)c3C[C@H]2CN1C(=O)c1ccccc1
The z-score of the first is lower: -2.77 for the first, -0.307 for the second.

Going from CN(C)C(=O)[C@]1(Cc2ccccc2N=[N+]=[N-])N=C(c2ccc(OCCCO)cc2)O[C@@H]1c1ccccc1N=[N+]=[N-] to COC(=O)[C@@]1(Cc2ccc(OC)cc2)[C@H]2c3cc(C(=O)N(C)C)n(Cc4ccccn4)c3C[C@H]2CN1C(=O)c1ccccc1, the z-score falls from 0.199 to -2.73.

First: O=C(CS)NCCCCCCNC(=O)[C@@H]1C[C@@H]2C(=O)NCC(=O)N2[C@@H]1c1cccc(OCCO)c1
Second: C=CCOC(=O)[C@@H]1[C@H]2C(=O)O[C@H](c3ccccc3)[C@H](c3ccccc3)N2[C@H](c2ccc(OCCOC(=O)[C@@H]3C[C@@H]4C(=O)NCC(=O)N4[C@@H]3c3ccc(O)cc3)cc2)[C@@]12C(=O)Nc1ccc(I)cc12
The z-score of the first is lower: 0.711 for the first, 1.35 for the second.

First: CCOC(=O)C[C@H]1[C@H](OC(=O)c2ccccc2-c2ccccc2)[C@@H](NC(=O)CC(C)C)c2cc(OCCCO)ccc2N1C(=O)Cc1ccc(OC)cc1
Second: COc1ccc(CCNC(=O)[C@@]2(C)c3ccccc3C(=O)N(C(C)C)[C@H]2c2ccc(CO)cc2)cc1
The z-score of the first is lower: -0.33 for the first, -0.224 for the second.

First: COc1ccc([C@H]2OC[C@@H]3C[C@@H](Cc4ccccc4)C(=O)N32)cc1
Second: O=C1C[C@@](C(=O)NCCN2CCOCC2)(c2ccc([N+](=O)[O-])cc2)[C@@H](c2ccc(CO)cc2)N1CC12CC3CC(CC(C3)C1)C2
The z-score of the first is higher: -0.604 for the first, -1.06 for the second.
